PubChem BioAssay (NCI)
Compounds without any hit were thinned out: in the full panel of roughly 83,000, 20% have a hit.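 Treatment: one concentration, 48 hours, 96-well format. Scoring: percent growth, with anything below 10 considered active.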 A number with no mark means an inactive call. The source made the active and inactive calls.

Experiments:
Assay in all cases: NCI-60 one-dose screen, 48 h (100 = growth as untreated, 0 = no growth, -100 = all killed)
Settings in all cases: 10 µM unless noted
DU-145 prostate = system: DU-145 prostate
MALME-3M melanoma = system: MALME-3M melanoma
MDA-MB-231 breast = system: MDA-MB-231 breast
SF-268 CNS = system: SF-268 CNS
SF-295 CNS = system: SF-295 CNS
SF-539 CNS = system: SF-539 CNS
UACC-257 melanoma = system: UACC-257 melanoma
M14 melanoma = system: M14 melanoma
HCT-15 colon = system: HCT-15 colon
HT29 colon = system: HT29 colon
SNB-75 CNS = system: SNB-75 CNS
SNB-19 CNS = system: SNB-19 CNS
U251 CNS = system: U251 CNS
PC-3 prostate = system: PC-3 prostate
SK-MEL-5 melanoma = system: SK-MEL-5 melanoma
UACC-62 melanoma = system: UACC-62 melanoma
LOX IMVI melanoma = system: LOX IMVI melanoma
SK-MEL-28 melanoma = system: SK-MEL-28 melanoma
RXF 393 renal = system: RXF 393 renal
K-562 leukemia = system: K-562 leukemia

| SMILES | growth (DU-145 prostate) | growth (MALME-3M melanoma) | growth (MDA-MB-231 breast) [%] | growth (SF-268 CNS) [%] | growth (SF-295 CNS) | growth (SF-539 CNS) | growth (UACC-257 melanoma) | growth (M14 melanoma) [%] | growth (HCT-15 colon) [%] | growth (HT29 colon) | growth (SNB-75 CNS) | growth (SNB-19 CNS) [%] | growth (U251 CNS) [%] | growth (PC-3 prostate) [%] | growth (SK-MEL-5 melanoma) [%] | growth (UACC-62 melanoma) [%] | growth (LOX IMVI melanoma) | growth (SK-MEL-28 melanoma) [%] | growth (RXF 393 renal) | growth (K-562 leukemia) [%] |
| --- | --- | --- | --- | --- | --- | --- | --- | --- | --- | --- | --- | --- | --- | --- | --- | --- | --- | --- | --- | --- |
| NC(=O)c1ccc[n+](CC(=O)N2CCN(c3cc4c(cc3F)c(=O)c(C(=O)O)cn4C3CC3)CC2)c1 | 96.4% | 6.59% (active) | 99.8 | 76.7 | 108% | 88.6% | 89.4% | 76.4 | 81.8 | 99.3% | 88.2% | 92.6 | 88.4 | 88.9 | 93.7 | 59.2 | 43% | 75.8 | – | – |
| Cc1ccc2[nH]c(=O)cc(-n3nncc3COc3ccc(C=O)cc3)c2c1 | 105% | 100% | 101 | 102 | 104% | 99.4% | 116% | 103 | 102 | 105% | 91.2% | 102 | 102 | 97.8 | 101 | 93.7 | 99.6% | 113 | – | – |
| Clc1nc(Nc2ccccc2)nc(Nc2ccccc2)n1 | 101% | 111% | 88.8 | 103 | 100% | 100% | 130% | 118 | 100 | 116% | 105% | 104 | 110 | 99.5 | 99.8 | 96.3 | 94.1% | 112 | 117% | – |
| COc1ccc2c(c1)OC1=C(C(=O)OC1)C2c1cc(OC)c(OC)c(OC)c1 (stereo not drawn) | 6.88% (active) | 61.1% | 42.7 | 32 | 8.32% (active) | 0.966% (active) | 39.6% | – | – | 6.93% (active) | 41.1% | 33.8 | 21.6 | 28.1 | 16.1 | 42.3 | 50.8% | 53.5 | – | 14.1 |
| CC(C)Cc1ccc(C(C)C(=O)NCc2ccc(Cn3c(=O)sn(-c4ccc(Cl)cc4)c3=O)cc2)cc1 (stereo not drawn) | 84.4% | 79.2% | 66.1 | 79.9 | 80.9% | 63% | 81.1% | 84.7 | – | 75.6% | 79.4% | 83.9 | 65.5 | 82.8 | 94.1 | 66.4 | 76.1% | 77 | – | – |
| Nc1nc(SN=Nc2ccc(S(N)(=O)=O)cc2)c2[nH]cnc2n1 | 15% | 24.6% | 16.9 | 19.8 | 12.6% | 14.9% | 8.28% (active) | 11.1 | 12.6 | 9.84% (active) | 5.46% (active) | 103 | 42.7 | 23.8 | 46.7 | – | -9.46% (active) | 15.6 | -6.34% (active) | – |
| Cn1ncc2c(Nc3ccccc3Cl)nc(Cl)nc21 | 139% | 122% | 87 | 114 | 103% | 102% | 128% | 124 | 98.4 | 96.2% | 78.6% | 114 | 112 | 109 | 107 | 87.1 | 104% | 119 | – | – |
| O=C(Nc1sc2c(c1C(=O)O)CCCC2)c1cccc(C(F)(F)F)c1 | 94.2% | 99.9% | 94 | 94.9 | 85.1% | 93.4% | 80.7% | 98.8 | 89.3 | 97.7% | 104% | 100 | 88.3 | 90.8 | 81.2 | 77.5 | 102% | 94.4 | – | – |
| CCC(=O)c1ccc(O)c(OC)c1 | 113% | 104% | 92 | 104 | 105% | 111% | 85.7% | 101 | – | 103% | 100% | 95.9 | 93.9 | 92.4 | 98.6 | – | 102% | 97.8 | 111% | – |
| CCCOc1nc(SCCC)nc2c1cnn2-c1ccccc1 | 110% | 119% | 105 | 87.7 | 108% | 98.4% | 113% | 109 | 108 | 83.1% | 98.6% | 103 | 107 | 102 | 106 | 86.8 | 110% | 122 | – | – |
| COc1ccc(C2=C(c3ccccc3)c3ccc(OC(C)=O)cc3OC2(C)C)cc1 | 105% | 107% | 68.2 | 102 | 72.3% | 102% | 145% | 110 | 80.4 | 105% | 118% | 111 | 95.7 | 72.4 | 93.1 | 83.5 | 71.4% | 100 | 95.8% | – |
| COc1cc2nc(-c3ccc(C#N)cc3)[nH]c(=O)c2cc1OC | 105% | 263% | 94 | 100 | 95.9% | 101% | -1.56% (active) | 87.7 | 107 | 113% | 109% | 98.9 | 100 | 105 | 96.8 | 87.8 | 90.8% | 102 | – | – |
| O=C1Nc2c(ccc(Cl)c2Cl)/C1=C/c1ccccn1 | 104% | 85.5% | 84.7 | 84.8 | 107% | 92.8% | -20.9% (active) | 69.9 | 70.9 | 78.5% | 84.6% | 84.5 | 85 | 75.2 | 83.1 | 70.5 | 43.9% | 105 | – | – |
